# Test results published in ChEMBL document CHEMBL1961873, “Compounds: GSK PKIS; Assays: Nanosyn kinase panel” (2012).
# What was measured:
# [1] = target: Sphingosine kinase 1 (Homo sapiens) (UniProt Q9NYA1); conditions: at 1 µM;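 also: mean SPHK1 inhibition value reported from the GSK PKIS kinase panel screen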
# [2] = target: T1, Sphingosine kinase 2 (Homo sapiens) (UniProt Q9NRA0); conditions: at 0.1 µM
# T1 sequence (whole entry): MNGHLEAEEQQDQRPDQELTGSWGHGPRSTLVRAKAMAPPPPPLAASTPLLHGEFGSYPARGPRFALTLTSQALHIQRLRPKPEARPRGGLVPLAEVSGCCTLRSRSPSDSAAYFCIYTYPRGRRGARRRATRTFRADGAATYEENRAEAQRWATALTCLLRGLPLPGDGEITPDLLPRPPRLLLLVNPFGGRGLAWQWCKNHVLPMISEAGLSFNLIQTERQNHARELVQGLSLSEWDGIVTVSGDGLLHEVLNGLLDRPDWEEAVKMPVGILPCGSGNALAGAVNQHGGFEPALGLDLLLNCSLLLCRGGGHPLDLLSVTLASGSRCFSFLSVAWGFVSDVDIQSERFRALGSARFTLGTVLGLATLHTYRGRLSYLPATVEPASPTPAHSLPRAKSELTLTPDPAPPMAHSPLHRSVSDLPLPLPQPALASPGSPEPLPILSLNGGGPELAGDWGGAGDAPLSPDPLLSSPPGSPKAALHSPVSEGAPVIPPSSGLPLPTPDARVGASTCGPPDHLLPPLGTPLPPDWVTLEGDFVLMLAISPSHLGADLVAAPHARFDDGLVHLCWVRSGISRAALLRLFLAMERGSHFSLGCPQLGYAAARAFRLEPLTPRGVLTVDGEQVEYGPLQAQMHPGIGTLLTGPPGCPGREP
# [3] = target: T1, Sphingosine kinase 2 (Homo sapiens); conditions: at 1 µM
# [4] = target: Casein kinase II subunit alpha (Homo sapiens) (UniProt P68400); conditions: at 0.1 µM
# [5] = target: Casein kinase II subunit alpha (Homo sapiens) (UniProt P68400); conditions: at 1 µM
# [6] = target: T2, Inhibitor of nuclear factor kappa-B kinase subunit alpha (Homo sapiens) (UniProt O15111); conditions: at 0.1 µM
# T2 sequence (whole entry): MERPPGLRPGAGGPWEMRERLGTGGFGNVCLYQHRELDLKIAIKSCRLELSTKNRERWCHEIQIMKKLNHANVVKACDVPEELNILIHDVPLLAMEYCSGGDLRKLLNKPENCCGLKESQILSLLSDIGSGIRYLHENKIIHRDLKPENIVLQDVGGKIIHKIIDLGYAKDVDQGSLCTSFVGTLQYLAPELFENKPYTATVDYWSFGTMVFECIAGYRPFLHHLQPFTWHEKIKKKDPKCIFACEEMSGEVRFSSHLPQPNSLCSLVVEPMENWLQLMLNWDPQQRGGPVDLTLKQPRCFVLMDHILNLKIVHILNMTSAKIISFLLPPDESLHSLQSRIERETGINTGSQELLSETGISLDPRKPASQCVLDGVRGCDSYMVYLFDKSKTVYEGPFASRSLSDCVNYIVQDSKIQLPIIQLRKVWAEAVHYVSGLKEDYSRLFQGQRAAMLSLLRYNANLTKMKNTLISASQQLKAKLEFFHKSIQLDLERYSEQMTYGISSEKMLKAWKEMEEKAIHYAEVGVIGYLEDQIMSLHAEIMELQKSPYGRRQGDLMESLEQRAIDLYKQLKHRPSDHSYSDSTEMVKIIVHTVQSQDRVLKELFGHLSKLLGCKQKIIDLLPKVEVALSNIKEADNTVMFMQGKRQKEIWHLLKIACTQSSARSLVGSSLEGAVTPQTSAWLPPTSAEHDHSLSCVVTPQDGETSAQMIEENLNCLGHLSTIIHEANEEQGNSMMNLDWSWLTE
# [7] = target: T2, Inhibitor of nuclear factor kappa-B kinase subunit alpha (Homo sapiens); conditions: at 1 µM
# [8] = target: T3, Inhibitor of nuclear factor kappa-B kinase subunit beta (Homo sapiens) (UniProt O14920); conditions: at 0.1 µM
# T3 sequence (whole entry): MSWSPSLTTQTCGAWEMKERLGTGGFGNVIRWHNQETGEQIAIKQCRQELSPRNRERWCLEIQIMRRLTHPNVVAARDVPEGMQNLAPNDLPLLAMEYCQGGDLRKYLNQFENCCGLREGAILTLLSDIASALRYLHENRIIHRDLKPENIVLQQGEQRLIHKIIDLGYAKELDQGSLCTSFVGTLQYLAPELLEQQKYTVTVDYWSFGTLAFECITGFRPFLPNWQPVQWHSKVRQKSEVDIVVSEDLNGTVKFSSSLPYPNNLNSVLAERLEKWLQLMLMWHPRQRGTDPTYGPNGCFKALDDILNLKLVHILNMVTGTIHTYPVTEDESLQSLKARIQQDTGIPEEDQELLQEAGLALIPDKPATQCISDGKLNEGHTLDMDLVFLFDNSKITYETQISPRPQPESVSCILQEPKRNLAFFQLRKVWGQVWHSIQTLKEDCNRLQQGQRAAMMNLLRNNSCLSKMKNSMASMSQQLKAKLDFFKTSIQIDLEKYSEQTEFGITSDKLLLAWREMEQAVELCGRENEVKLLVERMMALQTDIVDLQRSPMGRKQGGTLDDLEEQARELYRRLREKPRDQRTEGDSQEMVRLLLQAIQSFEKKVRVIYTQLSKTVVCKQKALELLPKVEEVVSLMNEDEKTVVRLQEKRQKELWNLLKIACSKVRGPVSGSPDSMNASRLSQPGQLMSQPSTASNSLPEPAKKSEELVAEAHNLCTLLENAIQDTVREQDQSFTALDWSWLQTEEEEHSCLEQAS
# [9] = target: T3, Inhibitor of nuclear factor kappa-B kinase subunit beta (Homo sapiens); conditions: at 1 µM
# [10] = target: T4, Inhibitor of nuclear factor kappa-B kinase subunit epsilon (Homo sapiens) (UniProt Q14164); conditions: at 0.1 µM
# T4 sequence (whole entry): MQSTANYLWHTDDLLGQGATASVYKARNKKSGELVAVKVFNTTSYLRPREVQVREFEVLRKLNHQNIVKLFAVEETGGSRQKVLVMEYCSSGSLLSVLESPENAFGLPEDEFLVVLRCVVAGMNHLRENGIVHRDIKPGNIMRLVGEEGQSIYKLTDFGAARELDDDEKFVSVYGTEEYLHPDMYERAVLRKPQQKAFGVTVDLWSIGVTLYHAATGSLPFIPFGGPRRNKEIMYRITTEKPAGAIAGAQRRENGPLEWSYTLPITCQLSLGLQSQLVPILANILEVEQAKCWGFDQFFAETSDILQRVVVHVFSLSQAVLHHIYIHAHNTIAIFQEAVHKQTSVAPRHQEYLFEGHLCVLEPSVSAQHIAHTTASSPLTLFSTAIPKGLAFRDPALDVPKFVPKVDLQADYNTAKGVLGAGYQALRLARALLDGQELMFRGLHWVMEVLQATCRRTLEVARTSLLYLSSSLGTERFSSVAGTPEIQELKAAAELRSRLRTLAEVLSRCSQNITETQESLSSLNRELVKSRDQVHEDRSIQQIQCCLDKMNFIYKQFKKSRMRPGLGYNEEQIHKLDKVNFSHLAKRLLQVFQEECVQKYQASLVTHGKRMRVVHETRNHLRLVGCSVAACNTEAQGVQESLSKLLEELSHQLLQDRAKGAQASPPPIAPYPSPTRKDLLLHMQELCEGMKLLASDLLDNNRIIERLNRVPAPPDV
# [11] = target: T4, Inhibitor of nuclear factor kappa-B kinase subunit epsilon (Homo sapiens); conditions: at 1 µM
# [12] = target: T5, Serine/threonine-protein kinase Nek1 (Homo sapiens) (UniProt Q96PY6); conditions: at 0.1 µM
# T5 sequence (whole entry): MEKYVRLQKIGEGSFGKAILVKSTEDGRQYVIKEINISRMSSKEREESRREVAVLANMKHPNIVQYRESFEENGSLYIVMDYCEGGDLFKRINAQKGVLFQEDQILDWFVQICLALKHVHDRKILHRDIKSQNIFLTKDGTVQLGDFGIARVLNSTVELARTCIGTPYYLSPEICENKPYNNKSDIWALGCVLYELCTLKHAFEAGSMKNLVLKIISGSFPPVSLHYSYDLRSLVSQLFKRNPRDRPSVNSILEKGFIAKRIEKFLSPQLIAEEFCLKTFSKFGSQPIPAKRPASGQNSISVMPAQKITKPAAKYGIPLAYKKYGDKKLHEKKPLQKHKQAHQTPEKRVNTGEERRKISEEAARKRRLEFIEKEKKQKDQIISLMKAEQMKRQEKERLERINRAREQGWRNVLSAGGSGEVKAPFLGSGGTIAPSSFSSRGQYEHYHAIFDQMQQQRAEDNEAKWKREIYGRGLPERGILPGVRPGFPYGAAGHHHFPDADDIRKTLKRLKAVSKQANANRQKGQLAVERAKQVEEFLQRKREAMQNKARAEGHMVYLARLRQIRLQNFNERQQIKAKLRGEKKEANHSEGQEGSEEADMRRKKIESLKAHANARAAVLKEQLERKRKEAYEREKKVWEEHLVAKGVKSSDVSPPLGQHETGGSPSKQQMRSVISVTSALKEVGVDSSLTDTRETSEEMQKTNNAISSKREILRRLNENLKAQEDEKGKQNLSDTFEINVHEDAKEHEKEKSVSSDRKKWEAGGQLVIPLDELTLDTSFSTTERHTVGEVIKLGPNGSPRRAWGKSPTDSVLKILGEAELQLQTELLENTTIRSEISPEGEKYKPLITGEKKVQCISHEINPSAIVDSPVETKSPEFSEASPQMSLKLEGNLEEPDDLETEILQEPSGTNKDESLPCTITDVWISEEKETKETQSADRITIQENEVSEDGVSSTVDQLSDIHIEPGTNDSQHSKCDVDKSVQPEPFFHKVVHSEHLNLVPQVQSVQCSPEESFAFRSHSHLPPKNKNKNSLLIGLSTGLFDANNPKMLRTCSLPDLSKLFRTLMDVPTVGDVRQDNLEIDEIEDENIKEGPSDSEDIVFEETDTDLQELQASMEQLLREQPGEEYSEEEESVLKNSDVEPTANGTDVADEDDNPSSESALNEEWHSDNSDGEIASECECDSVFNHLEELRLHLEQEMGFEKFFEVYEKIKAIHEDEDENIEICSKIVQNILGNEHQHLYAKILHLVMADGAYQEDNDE
# [13] = target: T5, Serine/threonine-protein kinase Nek1 (Homo sapiens); conditions: at 1 µM
# [14] = target: T6, Serine/threonine-protein kinase Nek2 (Homo sapiens) (UniProt P51955); conditions: at 0.1 µM
# T6 sequence (whole entry): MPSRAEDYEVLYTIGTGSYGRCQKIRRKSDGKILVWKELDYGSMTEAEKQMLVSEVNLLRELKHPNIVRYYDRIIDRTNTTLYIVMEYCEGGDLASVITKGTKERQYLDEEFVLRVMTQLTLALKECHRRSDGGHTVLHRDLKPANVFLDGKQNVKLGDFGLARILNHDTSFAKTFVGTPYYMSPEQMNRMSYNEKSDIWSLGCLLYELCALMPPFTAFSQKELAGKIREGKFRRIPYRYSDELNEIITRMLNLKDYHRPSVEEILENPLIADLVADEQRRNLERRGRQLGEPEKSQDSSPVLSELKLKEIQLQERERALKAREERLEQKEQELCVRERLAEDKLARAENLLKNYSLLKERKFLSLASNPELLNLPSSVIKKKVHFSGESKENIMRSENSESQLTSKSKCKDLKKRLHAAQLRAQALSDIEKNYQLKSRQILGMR
# [15] = target: T6, Serine/threonine-protein kinase Nek2 (Homo sapiens); conditions: at 1 µM
# [16] = target: Serine/threonine-protein kinase Nek6 (Homo sapiens) (UniProt Q9HC98); conditions: at 0.1 µM
# [17] = target: Serine/threonine-protein kinase Nek6 (Homo sapiens) (UniProt Q9HC98); conditions: at 1 µM
# [18] = target: Serine/threonine-protein kinase Nek7 (Homo sapiens) (UniProt Q8TDX7); conditions: at 0.1 µM
# [19] = target: Serine/threonine-protein kinase Nek7 (Homo sapiens) (UniProt Q8TDX7); conditions: at 1 µM
# [20] = target: T7, Serine/threonine-protein kinase Nek9 (Homo sapiens) (UniProt Q8TD19); conditions: at 0.1 µM;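 also: reported value is the mean percent inhibition of NEK9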
# T7 sequence (whole entry): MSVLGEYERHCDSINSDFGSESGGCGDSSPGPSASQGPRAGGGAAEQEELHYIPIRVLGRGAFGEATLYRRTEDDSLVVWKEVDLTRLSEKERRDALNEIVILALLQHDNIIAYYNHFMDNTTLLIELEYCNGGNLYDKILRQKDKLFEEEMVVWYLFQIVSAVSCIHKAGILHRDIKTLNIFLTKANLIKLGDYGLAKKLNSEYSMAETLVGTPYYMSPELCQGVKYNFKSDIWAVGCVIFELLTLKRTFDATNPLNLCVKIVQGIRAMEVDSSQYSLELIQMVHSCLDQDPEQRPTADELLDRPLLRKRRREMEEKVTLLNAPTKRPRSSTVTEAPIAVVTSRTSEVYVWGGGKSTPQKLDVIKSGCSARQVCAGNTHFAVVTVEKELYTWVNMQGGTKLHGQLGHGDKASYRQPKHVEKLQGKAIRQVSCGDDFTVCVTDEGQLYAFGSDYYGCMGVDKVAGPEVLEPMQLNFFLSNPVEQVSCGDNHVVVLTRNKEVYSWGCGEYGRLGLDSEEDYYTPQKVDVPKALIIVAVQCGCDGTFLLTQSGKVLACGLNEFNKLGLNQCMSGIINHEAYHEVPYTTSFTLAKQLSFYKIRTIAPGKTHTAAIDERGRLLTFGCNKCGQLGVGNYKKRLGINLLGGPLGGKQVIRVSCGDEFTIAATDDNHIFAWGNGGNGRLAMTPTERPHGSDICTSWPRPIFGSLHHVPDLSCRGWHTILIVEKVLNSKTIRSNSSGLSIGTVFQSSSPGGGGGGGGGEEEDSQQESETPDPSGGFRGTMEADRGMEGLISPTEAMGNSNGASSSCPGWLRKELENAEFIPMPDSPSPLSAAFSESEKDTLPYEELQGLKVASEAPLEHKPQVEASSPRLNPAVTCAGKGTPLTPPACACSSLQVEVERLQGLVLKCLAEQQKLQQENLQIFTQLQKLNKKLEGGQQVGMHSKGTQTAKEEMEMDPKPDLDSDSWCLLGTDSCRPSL
# Chain of Casein kinase II subunit alpha (Homo sapiens) (P68400 whole entry, looked up): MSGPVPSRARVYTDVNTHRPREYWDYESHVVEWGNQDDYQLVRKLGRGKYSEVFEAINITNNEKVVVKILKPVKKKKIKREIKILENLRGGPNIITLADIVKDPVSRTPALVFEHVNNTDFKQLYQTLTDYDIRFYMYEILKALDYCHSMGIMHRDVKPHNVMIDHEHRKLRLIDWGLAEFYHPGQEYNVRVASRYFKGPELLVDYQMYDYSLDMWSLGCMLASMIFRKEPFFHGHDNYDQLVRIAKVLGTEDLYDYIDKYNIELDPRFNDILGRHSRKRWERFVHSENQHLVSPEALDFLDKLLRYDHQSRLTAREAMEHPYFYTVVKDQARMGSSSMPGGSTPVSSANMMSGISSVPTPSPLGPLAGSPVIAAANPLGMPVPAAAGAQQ
# Chain of Serine/threonine-protein kinase Nek6 (Homo sapiens) (Q9HC98 whole entry): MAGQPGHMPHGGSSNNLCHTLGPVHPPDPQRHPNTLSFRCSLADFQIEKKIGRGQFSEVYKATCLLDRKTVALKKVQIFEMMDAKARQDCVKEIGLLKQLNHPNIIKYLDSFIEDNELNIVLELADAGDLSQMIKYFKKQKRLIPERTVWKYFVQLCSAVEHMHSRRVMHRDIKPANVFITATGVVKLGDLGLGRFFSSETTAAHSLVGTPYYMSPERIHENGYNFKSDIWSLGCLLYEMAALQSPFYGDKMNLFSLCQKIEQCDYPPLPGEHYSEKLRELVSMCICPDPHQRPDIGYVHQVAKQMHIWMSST
# Chain of Serine/threonine-protein kinase Nek7 (Homo sapiens) (Q8TDX7 whole entry, looked up): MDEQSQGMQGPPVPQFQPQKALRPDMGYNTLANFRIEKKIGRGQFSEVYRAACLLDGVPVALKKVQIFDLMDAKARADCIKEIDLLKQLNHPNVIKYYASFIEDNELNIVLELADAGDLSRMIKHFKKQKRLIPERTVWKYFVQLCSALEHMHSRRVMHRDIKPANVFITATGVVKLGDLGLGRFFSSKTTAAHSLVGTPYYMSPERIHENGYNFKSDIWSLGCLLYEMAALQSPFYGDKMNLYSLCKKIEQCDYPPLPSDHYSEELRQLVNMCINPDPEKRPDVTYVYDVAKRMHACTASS
# Chain of Sphingosine kinase 1 (Homo sapiens) (Q9NYA1 whole entry): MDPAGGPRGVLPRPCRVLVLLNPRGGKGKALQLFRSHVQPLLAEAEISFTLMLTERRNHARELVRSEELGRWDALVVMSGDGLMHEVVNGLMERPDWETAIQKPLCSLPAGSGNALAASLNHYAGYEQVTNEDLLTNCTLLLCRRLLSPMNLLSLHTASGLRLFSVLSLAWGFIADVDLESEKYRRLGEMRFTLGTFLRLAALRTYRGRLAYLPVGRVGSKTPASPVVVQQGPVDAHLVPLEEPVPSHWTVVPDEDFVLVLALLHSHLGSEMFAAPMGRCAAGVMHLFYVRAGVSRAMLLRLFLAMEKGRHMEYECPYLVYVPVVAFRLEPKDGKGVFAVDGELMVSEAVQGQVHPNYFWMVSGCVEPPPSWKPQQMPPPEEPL
smiles,measurement,setting,value
COC(=O)Nc1nc2cc(Oc3cccc(NC(=O)Nc4cc(C(F)(F)F)ccc4F)c3)ccc2[nH]1,inhibition,[1],2.3%
same,inhibition,[2],0%
same,inhibition,[3],0.65%
same,inhibition,[4],-0.44%
same,inhibition,[5],-0.84%
same,inhibition,[6],-3.67%
same,inhibition,[7],4.99%
same,inhibition,[8],0.52%
same,inhibition,[9],1.91%
same,inhibition,[10],1.54%
same,inhibition,[11],0.25%
same,inhibition,[12],-0.22%
same,inhibition,[13],2.32%
same,inhibition,[14],0.79%
same,inhibition,[15],0.72%
same,inhibition,[16],1.5%
same,inhibition,[17],0.11%
same,inhibition,[18],2.69%
same,inhibition,[19],1.59%
same,inhibition,[20],-4.74%
